The values that follow come from PubChem BioAssay (NCATS).

Values joined by “and” are separate entries in the source; they are usually repeats but may differ in a detail not shown here. Equal entries are not always repeated. Records with an inconclusive call do not appear. Entries that show only a call come without a potency. Values without a mark were called inactive. Active and inactive are the calls of the source. Calls follow the shape of the dose curve; as a rule, active = well fitted inhibition curve with a large enough effect; inconclusive = small, poorly fitted or top-dose-only effect; inactive = no such curve, though single readings can be large or run the other way.
Potency is read from the fitted curve at half-maximal effect.

Chain of M-phase phosphoprotein 8 (Homo sapiens) (Q99549 whole entry, looked up): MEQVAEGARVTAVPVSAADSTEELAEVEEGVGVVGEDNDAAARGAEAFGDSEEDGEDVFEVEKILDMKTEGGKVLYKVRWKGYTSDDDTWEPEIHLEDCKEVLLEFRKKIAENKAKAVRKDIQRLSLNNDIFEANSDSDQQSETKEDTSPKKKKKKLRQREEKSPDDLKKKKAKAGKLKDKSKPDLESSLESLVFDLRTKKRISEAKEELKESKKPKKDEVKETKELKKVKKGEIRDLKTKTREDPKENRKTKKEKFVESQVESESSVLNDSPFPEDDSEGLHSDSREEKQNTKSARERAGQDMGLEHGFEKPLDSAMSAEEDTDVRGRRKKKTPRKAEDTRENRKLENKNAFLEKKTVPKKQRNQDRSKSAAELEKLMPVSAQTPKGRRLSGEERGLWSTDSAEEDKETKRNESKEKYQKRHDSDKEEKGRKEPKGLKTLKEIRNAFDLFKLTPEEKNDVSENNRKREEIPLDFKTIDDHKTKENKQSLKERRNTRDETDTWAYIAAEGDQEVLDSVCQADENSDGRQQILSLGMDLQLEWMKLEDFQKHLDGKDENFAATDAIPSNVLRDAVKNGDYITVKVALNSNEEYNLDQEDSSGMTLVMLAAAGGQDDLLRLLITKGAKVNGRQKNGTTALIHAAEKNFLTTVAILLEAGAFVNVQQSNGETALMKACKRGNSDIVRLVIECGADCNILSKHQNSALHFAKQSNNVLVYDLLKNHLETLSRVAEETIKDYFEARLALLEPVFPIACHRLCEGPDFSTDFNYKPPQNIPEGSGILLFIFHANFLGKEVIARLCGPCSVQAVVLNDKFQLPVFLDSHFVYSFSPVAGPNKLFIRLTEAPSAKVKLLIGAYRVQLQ

In the test the target is M-phase phosphoprotein 8 (Homo sapiens) (UniProt Q99549). The experiment in a line: qHTS Validation Assay for Inhibitors for MPP8 Chromodomain Interactions with Methylated Histone Tails (AID 488949). Also: nearly all actives have a fitted effect of over 55% in size. As to activity change, negative = inhibition: top concentration of the series differs between compounds. The note with it: AlphaScreen MPP8 binding to H3K9me3 peptide; series mostly up to 57.1 µM; activity change, negative = inhibition: at the top concentration. The source says:
As our understanding of epigenetics expands, it is becoming clear that players in this field are potential targets for drug development. This area of epigenetic therapy has established applications for the treatment of cancer and neurological diseases. We have been involved in this field for a number of years and have performed high-throughput screens to identify the first small molecule inhibitors of protein methyltransferases. These methyltransferases target multiple substrates, and thus regulate many arms of an epigenetic pathway. The methylation of different substrates often generates docking sites for effector proteins that harbor binding domains (chromo, tudor, PHD, MBT and ANK repeats). It has been proposed that the binding sites generated for different proteins by these post-translational modifcations mediate downstream effects on chromatin. Consistent with this theory, di- and tri-methylation of histone H3K9 facilitates the binding of heterochromatin protein HP1. The HP1 protein harbors a chromodomain that is responsible for the methyl-dependent interaction between HP1 and lysine 9 of histone H3. HP1 was first described in flies as a heterochromatin associated protein that can regulate gene silencing. It harbors a chromodomain that binds H3K9me3. In addition, it harbors a chromoshadow domain that interacts with a large number of proteins that are involved in heterochromatin formation and gene repression. There are three highly related HP1 isoforms. All three variants are associated with pericentric heterochromatin and it is not clear whether they have specific or redundant functions. MPP8 is also involved in the repression of gene in euchromatic regions (unpublished data) and like HP1 its chromodomain binds H3K9me3. MPP8 harbors an ankyrin repeat region that is likely involved in binding and recruiting interacting proteins with transcriptional repressive function, much like the chromoshadow domain of HP1 does. We hypothesize that by inhibiting specific protein-protein interactions we will be able to develop compounds that block a single arm of an epigenetic pathway. The specificity attained by blocking a single protein-protein interaction will be far greater than that attained by blocking the enzyme that regulates one of many interactions. Low-affinity protein-protein interactions (Kd in the single- to double-digit micromolar range) such as those discussed here have been very difficult to assay by traditional techniques such as fluorescence polarization or fluorescence resonance energy transfer. We have developed a sensitive chemiluminescence-based assay (Quinn, et al. 2009), which serves as the starting point for this project. The following is a validation assay to identify lead compounds that can block methyl-dependent protein-protein interactions (specifically MPP8), which can be used as probes to analyze these methyl-driven interactions and perhaps even developed into targeted epigenetic therapies. Assay Provider: Mark T. Bedford, MD Anderson Screening Center PI: Austin, C.P. Screening Center: NIH Chemical Genomics Center [NCGC]
To each well, 2 uL of MPP8 protein (final 50 nM) and 1 uL biotinylated histone peptide trimethylated at Lys9 [b-H3(1-18)K9me3] (final 50 nM) was added in 1x PBS buffer, pH 7.4, containing 0.01% Tween-20 using a nanoliter dispenser. Formation of a protein-peptide complex proceeded at room temperature for 30 min. A Kalypsys pin-tool was employed to transfer 23 nL of library compound solution in DMSO to each well. Aurintricarboxylic acid (ATA) was used as an intraplate control with a 12-point titration in duplicate. Following a 30 min incubation of the protein-peptide complex with compounds at room temperature, a mixture of 40 ug/mL each streptavidin-coated donor and nickel chelate acceptor AlphaScreen beads (final 10 ug/mL) was added in a 1 uL dispense for a final volume of 4 uL. Plates were incubated protected from the light for 30 min at room temperature. […]
As to `Cc1cc([C@@H]2CCCN2C)on1`, the “activity change, negative = inhibition” value is 4.76%. `CC(N)[C@H](O)c1ccc(O)c(O)c1` (stereo not given in full): the Potency is 29.9 µM (active). Regarding `C[C@@H]1O[C@@H](O[C@H]2C[C@@H](O)[C@]3(CO)[C@@H]4C(CC[C@]3(O)C2)[C@@]2(O)CC[C@H]([C@@H]3COC(=O)C3)[C@@]2(C)C[C@H]4O)[C@H](O)[C@H](O)[C@H]1O` (stereo not given in full), the “activity change, negative = inhibition” value was 3.22%. As to `CCCN(CCC)CCc1ccc(O)c(O)c1`, the Potency result is “inactive”.

As to `CCNC(=O)[C@H]1O[C@@H](n2cnc3c(N)ncnc32)[C@H](O)[C@@H]1O`, the “activity change, negative = inhibition” value is -3.23%. For the compound `CCCN(CCC)C1Cc2cc(OC)c(OC)cc2C1`, the Potency entry was “inactive”. Same read-out and setting: then `CC(N)Cc1c[nH]c2ccc(O)cc12` (stereo not given), with “inactive”. Still for that read-out and setting: for `COc1cc(CC(C)N)c(OC)cc1I` (stereo not given) the value was “inactive”; for `C[N+](C)(C)CC#CCOC(=O)Nc1cccc(Cl)c1`, “inactive”.

For `NCC(O)c1cc(O)c(O)cc1F` (stereo not given), the Potency is 18.9 µM (active). On the same count and under the same terms, for `C/C(O)=C(\C#N)C(=O)Nc1cc(Br)ccc1Br` the value was “inactive”; for `NNC(N)=O`, “inactive”.

For the compound `C[N+](C)(C)CCOC(=O)CBr`, the “activity change, negative = inhibition” value is 1.05%. With `OC1CCCCC1N1CCC(c2ccccc2)CC1` (stereo not given), the Potency entry is “inactive”.

For `COC(=O)N1CCN(C(=O)Cc2ccc(Cl)c(Cl)c2)C(CN2CCCC2)C1` (stereo not given), the Potency entry was “inactive”. On to `Oc1ccc2c3c1O[C@H]1c4[nH]c5ccccc5c4C[C@@]4(O)C(C2)N(CC2CC2)CCC314` (stereo not given in full), for which the “activity change, negative = inhibition” value is 9.67%. Turning to `Cc1o[nH]c(=O)c1CC(N)C(=O)O` (stereo not given), the Potency result is “inactive”.

For the compound `CC(N)c1cccc(Cl)c1Cl` (stereo not given), the Potency result is “inactive”.

Turning to `NC(=O)CI`, the Potency was 8.91 µM (active). Regarding `CCCN(CCC)CCc1c[nH]c2ccc(C(N)=O)cc12`, the “activity change, negative = inhibition” value was 0.94%. On to `CC(C)(C)c1cc(C=C(C#N)C#N)cc(C(C)(C)C)c1O`, for which the Potency was 10 µM (active). Regarding `C[N+]1(C)CCC(OC(=O)C(c2ccccc2)c2ccccc2)CC1`, the “activity change, negative = inhibition” value is 13.4%. Same read-out and setting: for `N[C@@H](Cn1ccc(=O)[nH]c1=O)C(=O)O` the value was 4.05%; for `Nc1ccc(CCN2CCN(c3cccc(C(F)(F)F)c3)CC2)cc1`, -1.29%. Turning to `NNC(=O)c1ccc(O)cc1`, the Potency entry was “inactive”. Same read-out and setting: for `CCCN1CCc2cc(O)cc3c2[C@H]1Cc1ccc(O)c(O)c1-3` the value was 11.9 µM (active). For `O=[N+]([O-])/C=C/c1ccc2c(c1)OCO2`, the “activity change, negative = inhibition” value was 2.67%. Take `CCOC(=O)c1ncn2c1[C@@H]1CCCN1C(=O)c1cc(OC)ccc1-2`: the Potency result is “inactive”. `CC(N)Cc1c[nH]c2ccc(OCc3cccs3)cc12` (stereo not given): the “activity change, negative = inhibition” value is -0.751%.

With `CC(Cc1ccc(OCC(=O)O)cc1)NCC(O)c1cccc(Cl)c1` (stereo not given), the Potency result is “inactive”. Take `N=C(N)c1ccc(CS(=O)(=O)F)cc1`: the “activity change, negative = inhibition” value was -1.29%.

Consider `CN(N=O)c1ccc(O)c(O)c1`, for which the Potency is 2.51 µM (active) and 2.38 µM (active). The same measure, in the same setting: then `CN1CCC(c2c[nH]c3ccc(O)cc23)CC1`, with “inactive”; and `COc1ccc2c(c1)C13CCCCC1C(C2)N(C)CC3` (stereo not given), with “inactive”; and `C=CCN1CC[C@]23c4c5ccc(O)c4O[C@@H]2/C(=N/N=C2\CC[C@@]4(O)C6Cc7ccc(O)c8c7[C@@]4(CCN6CC=C)[C@@H]2O8)CC[C@@]3(O)C1C5`, with “inactive”. As to `CC(C)[C@@]1(NC(=O)[C@@H]2C[C@@H]3c4cccc5[nH]cc(c45)C[C@H]3N(C)C2)O[C@@]2(O)[C@@H]3CCCN3C(=O)[C@H](Cc3ccccc3)N2C1=O`, the “activity change, negative = inhibition” value is 26.4%.

For the compound `NC(N)=Nc1ccc2[nH]c3c(c2c1)C[C@@]1(O)[C@H]2Cc4ccc(O)c5c4[C@@]1(CCN2CC1CC1)[C@H]3O5`, the Potency was 31.6 µM (active) and 2.12 µM (active). The same measure, in the same setting: for `CC(C)NP(=O)(NC(C)C)OP(=O)(NC(C)C)NC(C)C` the value was “inactive”; for `CCCn1c(C)c(C(=O)c2ccc3ccccc3c2)c2ccccc21`, “inactive”. The same measure, in the same setting: for `NC(=O)c1cc(N2CC2)c([N+](=O)[O-])cc1[N+](=O)[O-]` the value was “inactive”.
